Compound activity: PubChem, Broad Institute
ALR H2O2 inh: human ALR oxidase inhibition via reduced H2O2 | P55789 | purified ALR, DTT oxidation, H2O2 HRP-luminol luminescence | inhibition, % (concentration not given with the values) | 290,000 tested, 3.8% active;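 active = mean replicate inhibition above about 79%, with every replicate also reaching it, limit read from the data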
CDK5 inh: CDK5/p35 (human) kinase inhibition; Q00535+Q15078; Recombinant CDK5/p35, ADP-Glo luminescence, 60 min; inhibition, % at 10 µM; 330,000 tested, 0.01% active; AID 488839;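 active = highest replicate inhibition of at least 50% and at least 75% of replicates reaching 50%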
SUMO Mot1 rescue: blocks SUMOylation pathway, rescuing yeast Mot1-301 growth; S. cerevisiae Mot1-301 growth rescue, ATP luminescence, 38.5C; percent above DMSO median, 100 means doubled; AID 2716; 320,000 tested, 1% active; growth rescue, % at 18.8 µM;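 active = every valid replicate shows activation above 250% relative to neutral control wells; inactive = the rest, any valid replicate at or below 250%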
NSD2 inh: blocks human histone methyltransferase NSD2 | O96028 | NSD2 peptide methylation, AlphaScreen, 120 min | inhibition, % at 12.5 µM | 310,000 tested, 0.54% active | AID 743445; in the data active = inhibition above about 50%
N-glyco inh: N-linked glycosylation inhibition. D54 ERlucT glycosylation luciferase reporter, 24 h; percent of 100 nM tunicamycin response. reporter increase, % at 12.5 µM. 360,000 tested, 0.23% active. AID 588692;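 active = mean luciferase reporter signal, scaled so untreated is 0 and the glycosylation-blocking control 100, at or above a set limit in every replicate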;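 note: luciferase carries N-glycosylation sites so blocking glycosylation raises the light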
CASP6 VEID inh: blocks human caspase-6 cleavage activity; inhibition, % at 12.5 µM; 350,000 tested, 0.53% active; purified caspase-6, Z-VEID-R110 cleavage fluorescence; P55212; AID 686996;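 active = mean inhibition across replicates at least about 35%, with every replicate also reaching that limit, limit read from the data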
Target sequence (P55212 24-179 limits assumed): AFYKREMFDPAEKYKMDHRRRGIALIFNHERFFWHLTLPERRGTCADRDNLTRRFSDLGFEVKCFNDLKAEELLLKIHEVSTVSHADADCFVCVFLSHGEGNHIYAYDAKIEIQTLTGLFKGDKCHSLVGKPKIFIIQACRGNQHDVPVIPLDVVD
Target sequence (P55212 194-293 limits assumed): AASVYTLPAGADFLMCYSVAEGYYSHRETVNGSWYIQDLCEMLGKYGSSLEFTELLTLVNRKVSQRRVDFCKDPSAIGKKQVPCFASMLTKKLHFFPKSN
Numbers stand for hits; . = inactive; / = no result given. The list is not random: actives were taken first. Their share in the collection is about 3.9%.

SMILES	ALR H2O2 inh	CDK5 inh	SUMO Mot1 rescue	NSD2 inh	N-glyco inh	CASP6 VEID inh
COc1cc(/C=C2\C(=N)N3N=CSC3=NC2=O)ccc1OS(=O)(=O)c1ccccc1	98.0	.	.	.	.	.
Cn1cnc(Sc2ncnc3nc[nH]c23)c1[N+](=O)[O-]	.	.	.	/	136	.
Cc1cc(OCC(=O)NCCN2CCOCC2)cc(C)c1Cl	.	.	.	.	.	.
NS(=O)(=O)c1ccc(NC(=O)CSC2=NC(=O)C(c3ccccc3)C(=O)N2)cc1 (configuration not stated)	99	.	.	.	.	/
COc1ccc2c3c([nH]c2c1)[C@H](CO)N(C(=O)C1CC1)CC31CCN(C)CC1	/	/	/	/	/	.
O=C(c1ccccn1)N1CC[C@H]2[C@H](CO)Nc3ccc(-c4ccccc4)cc3[C@H]21	/	/	/	/	/	.
Cc1ccccc1-c1nc(CN2CCC(C(=O)NCCCN3CCCC3)CC2)c(C)o1	.	.	.	.	.	.
C[C@@H]1CCCCO[C@@H](CN(C)S(=O)(=O)c2cccs2)[C@@H](C)CN([C@H](C)CO)C(=O)c2cc(N(C)C)ccc2O1	/	/	/	/	/	.
O=C(C[C@H]1C[C@@H]2c3cc(NC(=O)C4CCC4)ccc3O[C@@H]2[C@@H](CO)O1)NCC1CC1	/	/	/	/	/	.
CN(C)/C=C1/C=C(C=O)OC1=O	.	.	.	.	.	44.9
O=C(CCc1ccccn1)N1CCCC(Nc2cccc(F)c2)C1 (configuration not stated)	.	/	.	.	.	.
CN1CCN(C(=O)C[C@@H]2CC[C@@H]3[C@@H](COc4ccc(NC(=O)C5CC5)cc4C(=O)N3C)O2)CC1	/	/	/	/	/	.
Cc1cccc(N2CCC(N=CN(C)C)=N2)c1	99.2	.	.	.	.	.
CC1CCC/C(=C\Nc2ccc(O)cc2)C1=O (configuration not stated)	98.8	.	.	.	.	/
C/C=C/c1cnc2c(c1)C(=O)N([C@@H](C)CO)C[C@@H](C)[C@H](CN(C)Cc1cccc(C(=O)O)c1)O2	/	/	/	/	/	.
O=C1c2ccccc2C(Nc2ccc3c(c2)OCCO3)N1Cc1ccccc1 (configuration not stated)	98	.	.	/	.	/
C[C@@H]1CN([C@@H](C)CO)C(=O)c2cc(NC(=O)CCC(F)(F)F)ccc2O[C@H]1CN(C)Cc1ccc(C(=O)O)cc1	/	/	/	/	/	.
Cc1ccc(CN2CCN(/N=C/c3cc(Br)cc(Br)c3O)CC2)cc1	.	.	.	.	.	/
O=C(O)c1cc(N/N=C/c2ccc(OCc3ccccc3)cc2)ccc1Cl	97	.	.	.	.	.
C[C@H](CO)N1C[C@H](C)[C@H](CN(C)CC2CC2)Oc2cc(-c3ccccc3F)ccc2S1(=O)=O	/	/	/	/	/	.
COc1ccc2c3c(n(C)c2c1)[C@@H](CO)N(C(=O)C1CCC1)CC31CCN(C)CC1	/	/	/	/	/	.
Cc1occc1C(=O)N/N=C/c1ccc(N(C)C)cc1	94	.	.	.	.	.
O=C(CCOc1ccccc1)N1CCCC(Nc2ccccc2)C1 (configuration not stated)	/	/	/	.	.	.
COc1ccc(/C=N/Nc2nc3ccccc3o2)cc1O	99	.	.	.	.	/
O=C(O)c1ccc(-c2ccco2)n1Cc1ccccc1	99	.	/	.	.	/
SMILES	ALR H2O2 inh	CDK5 inh	SUMO Mot1 rescue	NSD2 inh	N-glyco inh	CASP6 VEID inh
COc1ccc(Br)cc1CNc1ccc2[nH]c(=O)[nH]c2c1	99	.	.	.	.	.
CC(C)NC(=O)N(C)C[C@H]1OCCCC[C@@H](C)Oc2ccc(NS(=O)(=O)c3cn(C)cn3)cc2C(=O)N([C@@H](C)CO)C[C@@H]1C	/	/	/	/	/	.
CC(C)NC(=O)/C(C#N)=C/c1cccc(NC(=O)c2ccccc2Cl)c1	.	.	.	.	.	.
CO[C@H]1CN(C)C(=O)c2ccc(NC(=O)C3CCCCC3)cc2OC[C@@H](C)N(Cc2nccs2)C[C@@H]1C	/	/	/	/	/	.
CCOC(=O)C(Sc1nn(C)c(=S)s1)C(C)=O (configuration not stated)	94	.	.	.	.	/
Cn1cnc(S(=O)(=O)N2CC[C@@H]3[C@H]2c2cc(C#Cc4ccc(F)cc4)ccc2N[C@@H]3CO)c1	/	/	/	/	/	.
COc1ccc(C(=O)Nc2cc3c(oc2=O)CCCC3=O)cc1	.	.	.	.	.	44
